# This is part of a sample that, as a whole, favours compounds with a hit. Of some 83,000 tested, about 20% had one in any assay.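 Results are percent growth after 48 hours of single-concentration exposure. 100 means growth as in untreated cells, lower positive values show inhibition; negative values down to -100 show cell death.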 Unmarked numbers belong to inactive results. Calls of active or inactive are those of the source. How the source made its calls: active means growth percent below 10; inactive means the rest.
# System: HL-60(TB) leukemia
# Experiment: NCI-60 one-dose screen, 48 h (100 = growth as untreated, 0 = no growth, -100 = all killed)
# Details: 10 µM unless noted
row,SMILES,growth
1,COc1cc(-c2n/c(=C\c3c(O)[nH]c4cc(Cl)ccc34)cc3c2=Nc2ccccc2-3)cc(OC)c1OC,89.6%
2,N/C(=N\N=C\c1cc2ccccc2[nH]1)N/N=C/c1cc2ccccc2[nH]1,101%
3,COc1cc(Nc2ncccc2NC(=O)c2cn(Cc3cccc(Oc4ccccc4)c3)nn2)cc(OC)c1,64.6%
4,O=C1C[C@H](N2C(=O)c3ccccc3S2(=O)=O)C2CO[C@@H]1O2,106%
5,NNc1cccc([N+](=O)[O-])c1,6.4% (active)
6,COc1cccc(-c2nc(-c3ccc(NC(=O)c4ccccc4)cc3)[nH]c2-c2ccnc(Br)c2)c1,-34% (active)
7,CN1CCN(c2ccc(Nc3ncc(C(N)=O)c(NCCCNC(=O)C4CCC4)n3)cc2)CC1,-36.3% (active)
8,CCOC(=N)c1ccc(C(=N)OCC)cc1,101%
9,CN1CCN(CCCNC(=O)c2c3c(n4ccccc24)C(=O)c2ncccc2C3=O)CC1,-25.4% (active)
10,O=C(CSc1nc2c(n1Nc1ccccc1)-c1ccccc1SC2)Nc1nc(-c2ccc(Cl)cc2)cs1,104%
11,O=C1OCC2=C1C(c1cccc(F)c1)c1cc3c(cc1N2CCO)CCC3 (stereo not given),-29.8% (active)
12,O=C(Cc1ccccc1)Nc1nnc(NC2CCN(c3nnc(NC(=O)Cc4ccccc4)s3)CC2)s1,96.7%
13,CCCCCCCCCCCCNC(=O)[C@H]1CSC(c2ccc(OC)c(F)c2)N1 (stereo not given in full),-70.3% (active)
14,COc1cc2cc(Oc3ccc(NC(=O)Nc4ccc(C(F)(F)F)cc4)cc3)c(C)nc2cc1OC,75.3%
15,C=CC1CN2CCC1CC2C(O)c1ccnc2ccc(OC)cc12 (stereo not given),103%
16,Cc1cc(Nc2ncc(Cl)c(Nc3ccccc3S(=O)(=O)C(C)C)n2)c(OC(C)C)cc1C1CCNCC1,-65% (active)
17,OCCN1CCCCCCC1,102%
18,Cc1ccc2c(c1)C(=O)c1c-2c(OCCCN(C)C)nc2ccccc12,35%
19,Cn1cc(-c2nc(-c3c[nH]c4ccncc34)cs2)c2cc(Br)ccc21,-61.4% (active)
20,CN1C(=O)CN2CCc3ccccc3C2c2cc(Cl)ccc21 (stereo not given),86.8%

row,SMILES,growth
1,CN=C(NC)N/N=C(C)\C=N\NC(=NC)NC,99%
2,Nc1ccccc1NC(=O)CCCCCCC(=O)Nc1ccc2c(c1)/C(=C/c1ccc[nH]1)C(=O)N2,-10.2% (active)
3,Cc1cccc(C)c1NCc1nnc(-c2ccc(O)cc2)o1,111%
4,C=C1C(=O)O[C@H]2[C@H]1CC/C(COC(=O)c1ccc(Cl)nc1)=C\CC[C@@]1(C)O[C@@H]21,-55.1% (active)
5,CCOc1cccc(/C=N/NC(=O)c2ccc(Nc3ccnc(C(F)(F)F)c3)cc2)c1O,37.7%
6,CCOc1ccc(-n2nc(C(=O)Nc3cc(OC)c(OC)c(OC)c3)nc2-c2cc(OC)c(OC)c(OC)c2)cc1,98.2%
7,CC[C@@]1(OC(=O)CN(C)C)C(=O)OCc2c1cc1n(c2=O)Cc2cc3c(N)cccc3nc2-1,-2.25% (active)
8,COc1ccccc1-n1c(SCc2cc(OC)c(OC)c(OC)c2)nc2ccc(Cl)cc2c1=O,-19.6% (active)
9,CC/C=C1/C(=O)C=C[C@@H]1C/C=C\CCCC(=O)O,52.1%
10,Cn1cc(-c2ccc3c(c2)ncn3-c2ccc(CC(=O)Nc3cc(C(C)(C)C)on3)cc2)cn1,67.4%
11,O=C(c1cccc(Br)c1)N1CCN(c2ccnc3cc(Cl)ccc23)CC1,92.6%
12,CSC1=N/C(=C\c2cccc(OCc3ccc(Cl)cc3)c2)C(=O)N1,77.8%
13,COc1cc(CN(c2ccc(C)cc2)C2OC(=O)c3ccccc32)cc(OC)c1OC (stereo not given),-30.4% (active)
14,CC(=O)Oc1cc(C)c(OC(C)=O)c(C)c1C,101%
15,CS(=O)(=O)Nc1cccc(-c2cc(-c3ccccc3Cl)c(C#N)c(N)n2)c1,8.6% (active)
16,O=C(/C=C/c1ccccc1Br)c1cccc(OCCCCOc2cccc(C(=O)/C=C/c3ccccc3Br)c2)c1,92%
17,NS(=O)(=O)c1ccc(Cn2c(SCC(=O)N/N=C/c3ccccc3O)nc3ccccc3c2=O)cc1,40.9%
18,CCOC(=O)c1ccc2c(c1)[n+](=O)c(C(C)=O)c(C(F)(F)F)n2[O-],-65.9% (active)
19,CC/C=C\C[C@H]1C/C=C2/C(=O)C=C[C@H]2C/C=C\CCCC(=O)O1,7.94% (active)
20,CC(C)C[C@H](NC(=O)/C=C/Cn1ccc2ccccc2c1=O)B(O)O,24.2%

# Source: PubChem BioAssay (NCI)
